In PubChem BioAssay (NCI):
Values joined by “and” are separate entries in the source; they are usually repeats but may differ in a detail not shown here. Equal entries are not always repeated. The panel holds about 79,000 compounds, 15% with a hit somewhere; the sample as a whole holds those more often. Some compounds were tested as several samples or in several runs, with calls that do not always agree. Active and inactive are the calls of the source. Rule as the data show it: active = growth inhibition above about 70%; inactive = the rest.

Experiment: NCI Yeast Anticancer Drug Screen. Data for the rad50 strain (AID 155);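 also: 0% = growth of vehicle-only cultures of the same strain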
Details: S. cerevisiae rad50 strain growth inhibition; at 50.0 µM (retest, dose inferred, filed as 5.0); stronger effect = higher value
How it was run: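 Inhibition values express reduced yeast growth in compound-treated cultures relative to vehicle-treated controls.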

| SMILES | growth inhibition |
| --- | --- |
| c1ccc(NC2=NCCN2)nc1 | 82% (active) |
| C[CH2][Sn]([CH2]C)([CH2]C)[O]C(=O)CO | 98% (active) |
| CC12CCC(O)CC1CCC1C2CCC2(C)C1CC1CC(=O)OC12 (stereo not drawn) | 98% (active) |
| Nc1ccc(N=Nc2ccccc2)cc1 | 76% (active) |
| C[n+]1c(/C=C/c2ccc(O)c3ncccc23)[se]c2ccccc21 | 93% (active) |
| COC(=O)C1=C(C)N2CCSC2(C)C(C(=O)OC)C1c1cccc(Cl)c1 (stereo not drawn) | 85% (active) |
| O=[N+]([O-])/C=C/c1ccccc1 | 99% (active) |
| CC12CCC(O)CC1CCC1C2CCC2(C)C(C(=O)CC(O)C(F)(F)F)CCC12 (stereo not drawn) | 62% (inactive) |
| CC(C)NCC(O)c1ccc(O)c(O)c1.[Pt].c1ccc([PH+](c2ccccc2)c2ccccc2)cc1.c1ccc([PH+](c2ccccc2)c2ccccc2)cc1 | 99% (active) |
| CCOC(=O)/C(=C\c1ccc(C(=O)OC)cc1)[Se]c1ccccc1 | 54% (inactive) |
| CC/C(=C/c1ccc2c(c1)OCO2)[N+](=O)[O-] | 99% (active) |
| CCOC(=O)C1=C(C)NC(=O)NC1c1ccc(N(CCCl)CCCl)cc1Cl (stereo not drawn) | 78% (active) |
| S=C(S)N1CCOCC1 | 94% (active) |
| CCOC(=O)c1ccccc1N | 4% (inactive) |
| C[n+]1c(/C=C/c2ccc(O)c(O)c2)[se]c2ccccc21 | 72% (active) |
| CS(=O)(=O)[O-].CS(=O)(=O)[O-].NC1CCCCC1N.[Pt+4] (stereo not drawn) | 99% (active) |
| COc1ccc2c(c1O)-c1cccc3c1[C@@H](C2)N(CCCl)CC3 | 90% (active) |
| COC(=O)CC1(C(=O)O)CC2(Cl)C(Cl)=C(Cl)C1(Cl)C2(Cl)Cl (stereo not drawn) | 30% (inactive) |
| CCCCN(C)CC(C(C)=O)C(c1ccccc1)c1c(O)c2ccccc2oc1=O (stereo not drawn) | 32% (inactive) |
| O=[n+]1c2ccccc2n([O-])c2ccccc21.[Cl][Ni][Cl] | 99% (active) |

| SMILES | growth inhibition |
| --- | --- |
| COc1ccc(C(Cc2ccc(Cl)c(Cl)c2)NCCO)cc1 (stereo not drawn) | 37% (inactive) |
| O=C(N/N=C/c1cc(Cl)cc(Cl)c1[O-])c1ccccc1O.O=C(N/N=C/c1cc(Cl)cc(Cl)c1[O-])c1ccccc1O.[Zn+2] | 63% (inactive) |
| Oc1ccc(Cl)cc1Sc1cc(Cl)ccc1O | 100% (active) and 99% (active) |
| O=S(=O)([O-])[O-].[OH3+].[OH3+].[OH3+].[Ru+2].c1ccccc1 | -9% (inactive) |
| CCCCCC(Cn1ccnc1)c1ccc(Cl)cc1Cl (stereo not drawn) | 95% (active) |
| CC1=C(CO)C(=O)OC(C(C)C2CCC3C4CC5OC56C(O)C(N5CC5)=CC(=O)C6(C)C4CCC23C)C1 (stereo not drawn) | 43% (inactive) |
| CCCC[CH2][Sn]([CH2]CCCC)[CH2]CCCC.CCCC[CH2][Sn]([CH2]CCCC)[CH2]CCCC | 99% (active) |
| CCC[CH2][Sn]1([CH2]CCC)[O]C(=O)C(C(C)C)N=Cc2ccccc2[O]1 (stereo not drawn) | 15% (inactive) |
| Oc1c(Cl)cc(-c2cc(Cl)c(O)c(Cl)c2)cc1Cl | 94% (active) |
| CC(=O)Nc1ccc(/C=N/N=C(/N)N[N+](=O)[O-])cc1 | -1% (inactive) |
| CC(Br)c1ccccc1 (stereo not drawn) | 17% (inactive) |
| C[Si]1(C)CCCCC2(C1)C(=O)NC(=O)NC2=O | 17% (inactive) |
| CCCCCCCCCCCCCCCc1cccc(O)c1O | -7% (inactive) |
| CC1(C)OC2OC3C(CN(CCCl)Cc4ccccc4)OC(c4ccccc4)OC3C2O1 (stereo not drawn) | 18% (inactive) |
| FC(F)(F)c1nc2ccc(SSc3ccc4nc(C(F)(F)F)[nH]c4c3)cc2[nH]1 | 17% (inactive) |
| O=[N+]([O-])c1csc([N+](=O)[O-])c1 | 99% (active) |
| CCc1cc2c(cc1-c1csc(C/C(N)=N/O)n1)C(C)(C)CCC2(C)C | 88% (active) |
| CCCCCCCC[N+](CCCC)(CCCC)CCCC (tested in a mixture with another compound) | 99% (active) |
| CCC[CH2][Sn]([CH2]CCC)([S]C#N)[S]C#N | 97% (active) |

Same assay, conditions: S. cerevisiae rad50 strain growth inhibition; at 50.0 µM; stronger effect = higher value

| SMILES | growth inhibition |
| --- | --- |
| c1ccc(NC2=NCCN2)nc1 | 14.4% (inactive) |
| C[CH2][Sn]([CH2]C)([CH2]C)[O]C(=O)CO | 82.2% (active) |
| CC12CCC(O)CC1CCC1C2CCC2(C)C1CC1CC(=O)OC12 (stereo not drawn) | 98.5% (active) |
| Nc1ccc(N=Nc2ccccc2)cc1 | 69.7% (inactive) |
| C[n+]1c(/C=C/c2ccc(O)c3ncccc23)[se]c2ccccc21 | 93.4% (active) |
| COC(=O)C1=C(C)N2CCSC2(C)C(C(=O)OC)C1c1cccc(Cl)c1 (stereo not drawn) | 80.3% (active) |
| O=[N+]([O-])/C=C/c1ccccc1 | 98% (active) |
| CC12CCC(O)CC1CCC1C2CCC2(C)C(C(=O)CC(O)C(F)(F)F)CCC12 (stereo not drawn) | 84.5% (active) |
| CC(C)NCC(O)c1ccc(O)c(O)c1.[Pt].c1ccc([PH+](c2ccccc2)c2ccccc2)cc1.c1ccc([PH+](c2ccccc2)c2ccccc2)cc1 | 98.7% (active) |
| CCOC(=O)/C(=C\c1ccc(C(=O)OC)cc1)[Se]c1ccccc1 | 74% (active) |
| CC/C(=C/c1ccc2c(c1)OCO2)[N+](=O)[O-] | 99.3% (active) |
| CCOC(=O)C1=C(C)NC(=O)NC1c1ccc(N(CCCl)CCCl)cc1Cl (stereo not drawn) | 38.6% (inactive) |
| S=C(S)N1CCOCC1 | -11.9% (inactive) |
| CCOC(=O)c1ccccc1N | -2.65% (inactive) |
| C[n+]1c(/C=C/c2ccc(O)c(O)c2)[se]c2ccccc21 | 77.7% (active) |
| CS(=O)(=O)[O-].CS(=O)(=O)[O-].NC1CCCCC1N.[Pt+4] (stereo not drawn) | 90.7% (active) |
| COc1ccc2c(c1O)-c1cccc3c1[C@@H](C2)N(CCCl)CC3 | 67.6% (inactive) |
| COC(=O)CC1(C(=O)O)CC2(Cl)C(Cl)=C(Cl)C1(Cl)C2(Cl)Cl (stereo not drawn) | 65.9% (inactive) |
| CCCCN(C)CC(C(C)=O)C(c1ccccc1)c1c(O)c2ccccc2oc1=O (stereo not drawn) | 80.4% (active) |
| O=[n+]1c2ccccc2n([O-])c2ccccc21.[Cl][Ni][Cl] | 90.8% (active) |

| SMILES | growth inhibition |
| --- | --- |
| COc1ccc(C(Cc2ccc(Cl)c(Cl)c2)NCCO)cc1 (stereo not drawn) | 75% (active) |
| O=C(N/N=C/c1cc(Cl)cc(Cl)c1[O-])c1ccccc1O.O=C(N/N=C/c1cc(Cl)cc(Cl)c1[O-])c1ccccc1O.[Zn+2] | 94.5% (active) |
| Oc1ccc(Cl)cc1Sc1cc(Cl)ccc1O | 99.3% (active) and 41% (inactive) and 99.6% (active) |
| O=S(=O)([O-])[O-].[OH3+].[OH3+].[OH3+].[Ru+2].c1ccccc1 | 88.8% (active) |
| CCCCCC(Cn1ccnc1)c1ccc(Cl)cc1Cl (stereo not drawn) | 99.5% (active) |
| CC1=C(CO)C(=O)OC(C(C)C2CCC3C4CC5OC56C(O)C(N5CC5)=CC(=O)C6(C)C4CCC23C)C1 (stereo not drawn) | 76.8% (active) |
| CCCC[CH2][Sn]([CH2]CCCC)[CH2]CCCC.CCCC[CH2][Sn]([CH2]CCCC)[CH2]CCCC | 99.2% (active) |
| CCC[CH2][Sn]1([CH2]CCC)[O]C(=O)C(C(C)C)N=Cc2ccccc2[O]1 (stereo not drawn) | 89.8% (active) |
| Oc1c(Cl)cc(-c2cc(Cl)c(O)c(Cl)c2)cc1Cl | 84.2% (active) |
| CC(=O)Nc1ccc(/C=N/N=C(/N)N[N+](=O)[O-])cc1 | 61.5% (inactive) |
| CC(Br)c1ccccc1 (stereo not drawn) | 50.2% (inactive) |
| C[Si]1(C)CCCCC2(C1)C(=O)NC(=O)NC2=O | 16.4% (inactive) |
| CCCCCCCCCCCCCCCc1cccc(O)c1O | 51.2% (inactive) |
| CC1(C)OC2OC3C(CN(CCCl)Cc4ccccc4)OC(c4ccccc4)OC3C2O1 (stereo not drawn) | 5.3% (inactive) |
| FC(F)(F)c1nc2ccc(SSc3ccc4nc(C(F)(F)F)[nH]c4c3)cc2[nH]1 | 96% (active) |
| O=[N+]([O-])c1csc([N+](=O)[O-])c1 | 99.3% (active) |
| CCc1cc2c(cc1-c1csc(C/C(N)=N/O)n1)C(C)(C)CCC2(C)C | 89.5% (active) |
| CCCCCCCC[N+](CCCC)(CCCC)CCCC (tested in a mixture with another compound) | 99.5% (active) |
| CCC[CH2][Sn]([CH2]CCC)([S]C#N)[S]C#N | 89.3% (active) |
